High-throughput results from PubChem BioAssay.
HSF1 inhib: HSF1 inhibitors in luciferase reporter cells, primary screen, cell-based, NIH3T3, luminescence; 300,000 tested, 0.77% active; NIH3T3-HGL HSE-luciferase, MG132-induced, luminescence 8 h; active compounds read low; activity change, negative = inhibition, % at 7.5 µM (by protocol);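 active = more than half of replicate wells show activity change below -50%, luminescence cut by over half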;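 note: luciferase reports HSF-1 transcriptional activity via heat shock element; 0% = median of DMSO wells and -100% = zero luminescence signal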
TROY NFkB inh: inhibitors of TROY-driven NF-kB signaling, primary screen, Q293 LMP1-TROYcd cells, NF-kB luciferase, uHTS; 360,000 tested, 0.98% active; inhibition, % at 10 µM; AID 1347056, 2019; Q293 LMP1-TROYcd NF-kB luciferase reporter, 4 h;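 active = compounds whose plate-normalised and pattern-corrected inhibition of the luciferase reporter signal at the single screening dose is 50% or more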
HSP90 inh: HSP90 inhibitors, primary screen, cell lysate, luminescence. Heat shock protein HSP 90 (rabbit reticulocyte lysate; luciferase refolding). Rabbit reticulocyte lysate, luciferase refolding luminescence, 3 h. inhibition, % at 5.6 µM. 290,000 tested, 0.91% active;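 active = inhibition above the screen-wide mean plus 3 SD, computed separately per campaign, cut at about 16% in these data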;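 note: 0% = DMSO wells and 100% = 60 µM geldanamycin wells; inhibitors lower the luminescence because luciferase stays unfolded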
LMP1 NFkB inh: EBV LMP1-driven NF-kappaB luciferase reporter inhibitors, primary screen, cell-based, luminescence, single point | 350,000 tested, 0.69% active | AID 504558, 2011 | inhibition, % at 12.5 µM | LMP1-induced NF-kappaB luciferase reporter cells; in the data active = inhibition above about 41%;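 note: 0% = neutral control wells and 100% = reference inhibitor control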
HSF-1 act: HSF-1 activators, primary screen, NIH3T3-HGL cells, MG132 stress, luminescence, single point | NIH3T3-HGL HSF-1 luciferase reporter, 8 h; 100% = twice DMSO control signal | activation, % at 9 µM | 300,000 tested, 1.7% active | AID 504408, 2011;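 active = mean replicate activation of at least 50% with a set share of replicates each reaching 50%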;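 note: 0% = median of the neutral control wells and 100% = twice that signal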
TWEAK-Fn14 inh: inhibitors of TWEAK-Fn14 signaling, primary screen, luciferase reporter cells, uHTS; TWEAK-stimulated Fn14 reporter cells, luciferase luminescence, 8 h; inhibition, % at 10 µM; 360,000 tested, 2% active; AID 1159606, 2016; in the data active = inhibition above about 50%
Active calls of the source: *; ? = inconclusive; nt = no result shown. Rows were chosen to be rich in hits. Some 4.7% of all compounds tested hit in one or more screens of this group.

SMILES	HSF1 inhib	TROY NFkB inh	HSP90 inh	LMP1 NFkB inh	HSF-1 act	TWEAK-Fn14 inh
Cc1ccc(S(=O)(=O)N2C[C@H]3[C@H]4C(=O)N(c5ccccc5)C(=O)[C@H]4C[C@H](OC(=O)Nc4cccs4)[C@@]3(O)C2)cc1	nt	-9.5	nt	-3.9	nt	1.2
CCNc1ccc(Br)cc(C(=O)/C=C/c2c(Cl)cccc2Cl)c1=O	48.5	8.3	7.5	61.1*	72.7*	-3.1
Cc1cccc2sc(NC(=O)C3=NN(c4ccccc4)C(=O)CC3)nc12	2.3	10.2	-1.7	-0.5	5.7	3.0
NS(=O)(=O)c1ccc(CCNc2nn3c(-c4cccc(OC(F)(F)F)c4)cnc3s2)cc1	nt	72.0*	nt	nt	nt	93.9*
Cc1cc2c3c(c1)C(C)(c1ccccc1)CC(C)(C)N3C(=O)C21C(C#N)=C(N)OC2=C1C(=O)CC(C)(C)C2 (stereo not given)	1.1	18.5	5.6	-16.1	4.6	34.6
FC(F)(F)c1ccccc1Cc1c(-c2ccccc2)nc2ccc(Br)cn12	nt	-30.6	nt	nt	nt	-10.7
O=C(COC(=O)CCN1C(=O)/C(=C\C=C\c2ccccc2)SC1=S)Nc1cc(F)ccc1F	0.3	25.4	-1.0	18.3	-7.3	54.6*
CCOC(=O)C(CC)Sc1ccc2nnc(-c3cccnc3)n2n1 (stereo not given)	-72.3*	1.5	0.1	-2.5	-76.2	-6.8
N=c1c2c(-c3ccccc3)c(-c3ccccc3)n(Cc3ccco3)c2ncn1CCCN1CCOCC1	48.8	-8.1	0.8	-12.4	102.4*	-2.0
Cc1ccc(C(=O)Nc2cccc(C(F)(F)F)c2)cc1Nc1cnccn1	-18.5	-26.3	nt	15.5	-20.4	-33.3
Cc1cccc(NC(=O)c2nc[nH]c2C(=O)NCCCNC(=O)c2[nH]cnc2C(=O)Nc2cccc(C)c2)c1	nt	16.0	nt	-1.6	nt	32.7
Cc1ccccc1/C=N/Nc1ccnc2cc(Cl)ccc12	9.4	-5.0	-3.5	-38.5	41.6	-69.3
COC(=O)c1cc(=O)n(Cc2ccc3c(c2)OCO3)c(=Nc2ccc(F)cc2)s1	-8.9	21.5	1.2	-2.1	-4.8	41.7
CC(OC(=O)C1CCCCC1)c1nc2ccccc2[nH]1 (stereo not given)	-0.8	-6.8	-1.4	12.6	-3.4	58.9*
CN(C(=O)CN1CCN(c2cc(-c3ccc(-c4ccccc4)cc3)ncn2)CC1)c1ccccc1	nt	41.6	nt	nt	nt	48.3
COc1ccc(-c2csc(C(C)(O)c3cccnc3)n2)cc1 (stereo not given)	nt	-16.8	nt	nt	nt	-3.4
CCOC(=O)/C=C/C(=O)Nc1ccc(Oc2ccccc2)cc1	6.1	8.5	-4.0	-3.6	-1.4	70.8*
Cc1ccc(C(=O)N2c3ccccc3CC2C)o1 (stereo not given)	31.9	-30.3	-0.8	1.3	54.4*	8.7
Cc1cccc(-c2cccc(NC(=O)C3CCCN(C(=O)c4cccnc4)C3)c2)c1 (stereo not given)	20.8	-6.5	-5.1	1.8	66.6*	-1.0
Cc1ccc2ncnc(NCCC(=O)O)c2c1	-1.5	-1.4	2.6	6.5	-8.8	11.7
CC(=O)N(C)c1ccc(N=Nc2ccc3ncccc3c2)cc1	nt	12.7	nt	3.3	nt	61.6*
Cc1nn(-c2ccccc2)c(C)c1NC(=O)COC(=O)c1ccccc1OC(F)F	-0.8	51.4*	-4.2	1.5	-9.3	1.8
O=C(/C=C/c1cccs1)Nc1scc(-c2ccccc2)c1C(=O)O	-2.0	14.6	5.4	-1.4	?	60.5*
CCCCC(=O)N(C)c1c(CC)nc2c(OCC(=O)c3ccc(Cl)cc3Cl)cccn12	nt	-12.4	nt	nt	nt	-5.6
Cc1ccc2c(c1)sc1nc(=O)n(-c3ccccc3)c(=O)n12	31.6	-65.7	2.7	-19.6	58.1*	-37.3
NNC(=O)CSc1nc(-c2ccccc2)cn1-c1ccccc1	11.1	72.3*	3.5	7.1	13.1	63.0*
Cc1ccc(-n2ncc3c(NCc4cccnc4)ncnc32)cc1C	36.6	-10.1	0.7	nt	55.3*	17.8
Cc1ccc(S(=O)(=O)N2CCOCC2)cc1NC(=O)COC(=O)COc1ccc(C#N)cc1	nt	-4.1	nt	-1.5	nt	22.6
